Data taken from ChEMBL document CHEMBL3988442, “University of Dundee, Small-Polar-MMV Screening Library” (2021).

biological target: Shiga toxin 2 (Escherichia coli O157:H7) (UniProt P09385+P09386); assay: E. coli 0.157:H7 Shiga Toxin SOP - stx2 screening assay; assay type: functional; set-up: scale not given: direction of the effect not stated beside the values; conditions: 30 µM

| Compound | Percent Effect [%] |
| --- | --- |
| COCCN1CC[C@]2(CN(C(=O)c3cccs3)C[C@H]2C)C1=O | -8.13 |
| Cn1cnnc1C1CCCN(C(=O)NCc2ccc3c(c2)OCO3)C1 (stereo not given) | 7.83 |
| Cn1cnnc1S(=O)(=O)C1CCN(S(=O)(=O)c2c(Cl)cccc2Cl)CC1 | 0.759 |
| Cn1ccc(C(=O)NC2CCC23CCN(Cc2cccnc2)CC3)c1 (stereo not given) | -5.95 |
| CN(C)C(=O)[C@@H]1C[C@@H]2CCN(Cc3ccc4c(c3)OCO4)C[C@@H]2O1 | 3.86 |
| COCC(=O)N1CCC2(CCN(Cc3ccccn3)CC2)CC1 | -8.31 |
| COC(=O)c1cccc(NC(=O)CCn2nc(-c3cccs3)oc2=O)c1 | 18.1 |
| O=C(CC1CCCC1)N1C[C@@H]2CCN(c3cccnc3)C[C@@H]2C1 | -5.1 |
| Cc1ccc(N2CCC3(CCN(C(N)=O)CC3)CC2)nn1 | -2.18 |
| Cc1cc(C)n(CC2CN(CC(=O)Nc3c(C)n[nH]c3C)CCO2)n1 (stereo not given) | 6.68 |
| c1cnc(NCc2cncc3c2CCN(Cc2cccs2)C3)nc1 | -9.08 |
| Cc1ccccc1CN1CCC2(COCc3cnc(N(C)C)nc32)C1 (stereo not given) | -15.8 |
| Cc1cnn(CC2CCCCN2CCn2cncn2)c1 (stereo not given) | -38 |
| Cc1nc(N)cc(C2CN(C(=O)c3ccn(C)n3)CCO2)n1 (stereo not given) | 3.51 |
| O=C(NCc1cc[nH]n1)NCC(c1ccccc1Cl)N1CCCC1 (stereo not given) | 4.8 |
| O=C(NC1CC1)N1CCc2ncnc(-c3ccncc3)c2CC1 | -28.2 |
| Cc1ccc(NC(=O)NC(C)c2nc[nH]n2)s1 (stereo not given) | 17.2 |
| CN(C)S(=O)(=O)N1CCCC(c2cccc(Cc3ccccc3)n2)C1 (stereo not given) | 67.3 |
| Cc1ccc(C(=O)NC(CN2CCCC2=O)c2ccccc2)c(=O)[nH]1 (stereo not given) | 2.19 |
| CC(C)c1ncc2c(n1)CN(Cc1cccc(C#N)c1)CC2 | -1.08 |

| Compound | Percent Effect [%] |
| --- | --- |
| Cc1nn(C)c(N(C)C)c1CNCc1cccnc1-n1cncn1 | -5.81 |
| Cc1cc(NC(=O)NCC2CCOC2)no1 (stereo not given) | -24.3 |
| CS(=O)(=O)N[C@@H]1CCO[C@]2(CCN(C(=O)c3cnccn3)C2)C1 | 3.82 |
| CN(CCNC(=O)Nc1ccncc1)C1CCCCC1 | -5.92 |
| O=C(CCc1ccc(=O)[nH]n1)N1CCCC(COc2ccc(F)cc2)C1 (stereo not given) | 6.15 |
| CCCc1noc(CN2CCCC2c2ccsc2)n1 (stereo not given) | 0.761 |
| CN(C)CC(=O)N1CCC2(CC1)CN(c1ccsc1)C(=O)CO2 | -4 |
| OCC1CCCN1c1cc(N2CCc3ccccc3C2)ncn1 (stereo not given) | -49.8 |
| CNS(=O)(=O)Cc1ccc(CNC(=O)Nc2cccnc2)cc1 | -38.8 |
| CN(C)c1cc(CNC(=O)Nc2ccc(S(C)(=O)=O)nc2)ccn1 | -117 |
| CC(C)C(C(=O)N1CCC(N(C)c2cccnn2)CC1)n1cncn1 (stereo not given) | 11.4 |
| Cn1ccnc1CN1CCC2(CC1)CC(Oc1cccnc1)C2 | -18.2 |
| CCc1noc(CN2CCCC2c2noc(C3CC3)n2)n1 (stereo not given) | 12.9 |
| COC(=O)C(c1cc(F)ccc1F)N(C)C(=O)c1cccnc1O (stereo not given) | 8.11 |
| O=C(NCCCNCC1CNc2ccnn2C1)c1ccccc1 (stereo not given) | -16.8 |
| O=C(Cn1ccc2ccccc21)NCc1ccc(C(=O)O)cc1 | 6.55 |
| c1ccc(CN2CC[C@@H]3O[C@H](COCc4ccncc4)CC[C@@H]32)nc1 | -18 |
| Cc1cc(NC(=O)CCc2ccsc2)n(C)n1 | -17.7 |
| O=C(c1cnn2c1OCCC2)N1CCN(C/C=C/c2ccccc2)CC1 | -6.18 |
| O=C(CN1CCCCC1Cn1cccn1)NC1CCN(C2CC2)CC1 (stereo not given) | 4.12 |
